The values that follow come from PubChem BioAssay (NCI).

SMILES strings stand for the structures. Compounds without any hit were thinned out: in the full panel of roughly 83,000, 20% have a hit.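 Values shown are percent growth following 48 h exposure of cells in 96-well plates to a single concentration of compound; below 10 was considered active.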 Unmarked numbers belong to inactive results. Active and inactive are the calls of the source.

This experiment relates to HCT-15 colon. In words: NCI-60 one-dose screen, 48 h (100 = growth as untreated, 0 = no growth, -100 = all killed). As to conditions: 10 µM unless noted. On the procedure: Growth inhibition of the HCT-15 human tumor cell line is measured as a screen for anti-cancer activity. Cells are grown in 96 well plates and exposed to the test compound for 48 hours. Compounds are tested at a single concentration, which is 10^-5 M for most compounds. The reported endpoint is percent growth (GI% or GIPRCNT), where numbers from 0 - 100% represent growth inhibition, and numbers from -100% - 0 represent cell death. For example, a value of 40 represents 60% growth inhibition. A value of 0 means no net growth occurred over the course of the experiment. A value of -40 indicates 40% of cells at the beginning of the experiment died by the end of the experiment. A value of -100 means all cells are dead at the end of the experiment.
NCI-60 Human Tumor Cell Lines Screen was performed using the standard one-dose NCI protocol, which is described in more detail at https://dtp.cancer.gov/discovery_development/nci-60/default.htm.
Compounds with GIPRCNT values below 10 were considered active. Activity score was based on GIPRCNT using the following formula: […]
Score is 0 for GIPRCNT values of 100 or above, 50 for GIPRCNT values of 0, and 100 for GIPRCNT values of -100.
With `Cc1ccc(Cn2c(O)c(N=NC(=O)c3ccc(S(N)(=O)=O)cc3)c3ccccc32)cc1`, the growth was 106%. As for `C[n+]1c2ccccc2nc2c(N)cc(N)cc21`, the growth is 110%. The result for `COc1ccc(-c2ccc(NNC(=O)c3ccc(F)cc3)nn2)cc1OC` reads 64.1%; that for `O=C(Nc1ccc(Cl)c(C(F)(F)F)c1)Nc1ccc(-c2cccnc2)cc1N1CCC(CO)CC1`, 14.8%. On to `Cc1ccccc1OC(=O)c1cccc(Cl)c1`, for which the growth was 104%.

Consider `COc1ccc2[nH]c(C(=O)N3CCN(C(=O)OCc4ccc5c(Br)cc(Br)c(O)c5n4)CC3)cc2c1`, for which the growth was -72.2% (active).

Take `Brc1ccc2c(c1)CN(C1CCCCC1)CO2`: the growth was 104%.

Turning to `O=[N+]([O-])c1cccc(/C=C/c2ccc3ccccc3n2)c1`, the growth is 82.5%.

On to `Cn1cc(-c2noc(-c3cn(C)c4ncccc34)n2)c2cc(Cl)ccc21`, for which the growth is 92.8%. Consider `CCCCCCCCCCCCCCCCCCNC(=S)N/N=C/c1ccc(OC)c(OC)c1`, for which the growth is 88.4%. The result for `Cn1cc(-c2noc(-c3cn(C)c4ncc(F)cc34)n2)c2cc(Cl)ccc21` reads 65.8%. Regarding `O=C(CCNCc1ccccc1)c1ccccc1`, the growth was 106%. `O=C(Nc1ccc(Oc2ccc(F)cc2)c(Cl)c1)c1cccnn1`: the growth is 77.6%. The result for `C[C@H]1[C@H](C)CC[C@]2(C(=O)O)CC[C@]3(C)C(=CC[C@@H]4[C@@]5(C)C/C(=C/c6cccnc6)[C@H](O)C(C)(C)[C@@H]5CC[C@]43C)[C@H]12` reads 2.04% [100 µM] (active); that for `N/C(=N\c1nc2ccccc2[nH]1)NC(=O)Cc1cccc2ccccc12`, 71.7%; that for `CSc1cccc([N+](=O)[O-])c1`, 100%. As for `O=c1c2c3c(sc2n2cnnc2n1Cc1ccccc1)CCCC3`, the growth is 93.4%.

Take `CCN=C1C=CC(=C(c2ccc(N(CC)CC)cc2)c2ccc(N(CC)CC)cc2)c2ccccc21`: the growth is -70.9% (active). The result for `CC1(C)CC[C@]23CC[C@]4(C)[C@H](CC[C@@H]5[C@@]6(C)C/C(=C/c7ccncc7)C(=O)C(C)(C)[C@@H]6CC[C@]54C)[C@H]2[C@H]1OC3=O` reads 76.5% [100 µM]. For `C[n+]1cccc(NC(=O)c2ccc3ccc4ccc(C(=O)Nc5ccc[n+](C)c5)nc4c3n2)c1`, the growth was 61.2%. As to `COc1ccc(C2CC(c3cc(OC)c(OC)c(OC)c3)=NN2C(C)=O)cc1OCC(=O)Nc1nc2ccc(C(F)(F)F)cc2s1` (stereo not given), the growth is 76.2%. The result for `Cc1cnc([C@]23CC[C@@H](C)[C@H](C)[C@H]2C2=CC[C@@H]4[C@@]5(C)Cc6c([nH]c7ccccc67)C(C)(C)[C@@H]5CC[C@@]4(C)[C@]2(C)CC3)o1` reads 66.8% [100 µM].

`c1ccc(-c2nc(N3CCCNCC3)c3nc(-c4ccccc4)oc3n2)cc1`: the growth was -80.4% (active). For `COc1ccc(C(C(=O)O)c2ccc(OC)cc2)cc1`, the growth is 99.4%. For `COc1ccc(NC(=S)NNc2ccc(-c3ccc(OC)c(OC)c3)nn2)cc1`, the growth is 107%.

As to `COc1cc(C)cc2oc3oc(=N)c(C(=O)c4ccccc4)cc3c(=O)c12`, the growth is 103%. The result for `CCOC(=O)c1cc(C(=O)c2ccc(OC)c(OC)c2)n2ccc(-c3ccccn3)cc12` reads 83%.

Take `CCOC(=O)C1=C(C(=O)c2ccc(Br)cc2)C(c2ccc(Br)cc2)NC(=S)N1` (stereo not given): the growth was 99%.

Regarding `C[C@]12CCc3c(ccc4cc(O)ccc34)[C@@H]1CC[C@H]2O`, the growth was 93.4%. The result for `C=CCCC1(C)NC(=O)NC1=O` (stereo not given) reads 105%; that for `CC1=C/C(=C(\c2cc(C)c(O)c(C(=O)O)c2)c2c(Cl)cccc2Cl)C=C(C(=O)O)C1=O`, 105%; that for `O=C(N/N=C\c1cc(Cl)ccc1O)N/N=C/c1cc(Cl)ccc1O`, 32.5%. The result for `C=C(C)[C@@H]1CC[C@]2(C(N)=O)CC[C@]3(C)[C@H](CC[C@@H]4[C@@]5(C)C/C(=C/c6cccnc6)C(=O)C(C)(C)[C@@H]5CC[C@]43C)[C@@H]12` reads 14.9% [100 µM]; that for `CC(=O)OC[C@]12CC[C@@H]([C@@H](C)C(N)=O)[C@@H]1[C@H]1CC[C@@H]3[C@@]4(C)CC[C@H](OC(C)=O)C(C)(C)[C@@H]4CC[C@@]3(C)[C@]1(C)CC2`, -44.1% [100 µM] (active); that for `Cc1ccccc1-n1nnc(C(=O)Nc2nc3ccc(F)cc3s2)c1C`, 61.1%. `CC1(C)CC(=O)c2c(ccc(C(=O)C[C@@H](N)CO)c2N)O1`: the growth is 4.96% (active).

For `O=C(O)CC1CCCCC1c1ccccc1` (stereo not given), the growth was 97.8%. Turning to `CCCCCCNC(=O)Nc1ncnc2c1ncn2-c1ccccc1`, the growth was 95.2%. On to `CC1(C)CC[C@]2(C(N)=O)CC[C@]3(C)C(=CC[C@@H]4[C@@]5(C)C/C(=C/c6ccncc6)C(=O)C(C)(C)[C@@H]5CC[C@]43C)[C@@H]2C1`, for which the growth was -49.7% [100 µM] (active).

Consider `CCCSc1nc(N)nc2nc[nH]c12`, for which the growth is 104%.
